# Measured values as given in PubChem BioAssay (EPA / NIEHS).
# Records with an inconclusive call do not appear. Some compounds were tested as several samples or in several runs, with calls that do not always agree. Active and inactive are the calls of the source. Rule for the calls, unless noted: active = hit-call score of the fitted dose curve at least 0.9, where 1 is the maximum; inconclusive = response in the unintended direction; inactive = score below 0.9.
# Assays:
# [1] = molecular target: frog Thyroid hormone Receptor alpha (TRa), thra-a (gene 397942) (UniProt P15204); experiment: ATG_frTRa_XSP2: Attagene TRANS-FACTORIAL Multi-Species (XSP2) HepG2 Assay for frog Thyroid hormone Receptor alpha (TRa) (AID 2283839);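 for AC50: AC50 reflects induction of frog TRa-driven reporter mRNA above DMSO baseline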
# frog Thyroid hormone Receptor alpha (TRa), thra-a (gene 397942), sequence (P15204 whole entry, looked up, the tested form may be a part): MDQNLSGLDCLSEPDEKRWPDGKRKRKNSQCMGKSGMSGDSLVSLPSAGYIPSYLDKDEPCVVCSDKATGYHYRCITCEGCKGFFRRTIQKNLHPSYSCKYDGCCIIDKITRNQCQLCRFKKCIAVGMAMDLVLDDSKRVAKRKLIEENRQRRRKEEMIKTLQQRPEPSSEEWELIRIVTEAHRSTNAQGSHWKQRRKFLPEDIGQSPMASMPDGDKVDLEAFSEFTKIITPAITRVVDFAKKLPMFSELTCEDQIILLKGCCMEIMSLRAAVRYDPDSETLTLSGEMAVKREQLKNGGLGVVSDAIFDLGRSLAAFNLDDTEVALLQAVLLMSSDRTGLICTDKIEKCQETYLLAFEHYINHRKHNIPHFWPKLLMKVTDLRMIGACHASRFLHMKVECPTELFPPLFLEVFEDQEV
# Procedure, shortened: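 Transfect HepG2 with multiple reporter units (GAL4-UAS), dose chemical, incubate 24 h. Isolate RNA, reverse-transcribe, PCR-amplify reporter, label with 6-FAM by primer extension, digest with HpaI, run capillary electrophoresis; induction scored against DMSO.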
# [2] = molecular target: human Thyroid hormone Receptor beta (TRb), THRB (gene 7068) (UniProt P10828); experiment: ATG_hTRb_XSP2: Attagene TRANS-FACTORIAL Multi-Species (XSP2) HepG2 Assay for human Thyroid hormone Receptor beta (TRb) (AID 2283840);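 note: actives raise reporter mRNA so potency reflects agonist-like gain of signal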
# human Thyroid hormone Receptor beta (TRb), THRB (gene 7068), sequence (P10828 whole entry, looked up, the tested form may be a part): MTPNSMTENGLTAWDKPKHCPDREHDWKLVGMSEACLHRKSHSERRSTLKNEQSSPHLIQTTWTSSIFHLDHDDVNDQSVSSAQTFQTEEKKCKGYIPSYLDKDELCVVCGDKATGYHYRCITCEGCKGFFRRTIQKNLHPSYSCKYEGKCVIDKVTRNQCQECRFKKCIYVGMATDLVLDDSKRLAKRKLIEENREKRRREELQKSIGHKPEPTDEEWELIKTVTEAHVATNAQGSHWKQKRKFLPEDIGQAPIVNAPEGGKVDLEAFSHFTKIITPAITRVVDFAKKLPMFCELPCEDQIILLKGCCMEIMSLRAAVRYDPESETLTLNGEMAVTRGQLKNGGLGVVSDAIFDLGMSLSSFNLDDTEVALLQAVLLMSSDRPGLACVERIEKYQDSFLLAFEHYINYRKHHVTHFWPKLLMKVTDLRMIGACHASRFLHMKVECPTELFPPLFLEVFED
# Procedure, shortened: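 Transient transfection of human HepG2 with multi-species NR-Gal4/GAL4-UAS reporter constructs; 24 h compound treatment; RNA isolation, reverse transcription, PCR and HpaI digest; capillary electrophoresis of labeled fragments; activity fitted upward versus DMSO.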
# [3] = test system: Sodium/Iodide Symporter (NIS), SLC5A5 (gene 6528); experiment: CPHEA_Stoker_NIS_Inhibition_RAIU: CPHEA's Radioactive Iodide Uptake (RAIU) Assay for Sodium/Iodide Symporter (NIS) Inhibition, Stoker and Laws Labs (AID 2283841)
# Procedure, shortened: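 Iodide uptake read as CPM of intracellular 125I (final 329 pM) after 2 h room-temperature exposure in HEPES-buffered HBSS, pH 7.4. Human NIS-expressing HEK293T cells; six concentrations 0.001–100 uM, 0.5% DMSO, normalised to DMSO wells.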
# [4] = CPHEA_Stoker_NIS_Cytotoxicity: Cytotoxicity Assessment for CPHEA's Radioactive Iodide Uptake (RAIU) Assay for Sodium/Iodide Symporter (NIS) Inhibition, Stoker and Laws Labs (AID 2283897);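 for AC50: active means loss of ATP signal versus DMSO meaning cytotoxicity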
# Procedure, shortened: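 CellTiter-Glo ATP luminescence gauged viability in HEK293T cells expressing human NIS after 2 h chemical exposure. Concentrations ran 0.001–100 uM in 0.5% DMSO; DMSO served as baseline for the loss-of-signal fit.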
# PGR (gene 5241) [5] = molecular target: PGR (gene 5241) (UniProt P06401); experiment: TOX21_PR_BLA_Followup_Antagonist_ratio: Tox21 HEK293 Progesterone Receptor (PR) Antagonism Beta-lactamase Follow-Up Assay, Ratio (AID 2283934)
# PGR (gene 5241), sequence (P06401 whole entry, looked up, the tested form may be a part): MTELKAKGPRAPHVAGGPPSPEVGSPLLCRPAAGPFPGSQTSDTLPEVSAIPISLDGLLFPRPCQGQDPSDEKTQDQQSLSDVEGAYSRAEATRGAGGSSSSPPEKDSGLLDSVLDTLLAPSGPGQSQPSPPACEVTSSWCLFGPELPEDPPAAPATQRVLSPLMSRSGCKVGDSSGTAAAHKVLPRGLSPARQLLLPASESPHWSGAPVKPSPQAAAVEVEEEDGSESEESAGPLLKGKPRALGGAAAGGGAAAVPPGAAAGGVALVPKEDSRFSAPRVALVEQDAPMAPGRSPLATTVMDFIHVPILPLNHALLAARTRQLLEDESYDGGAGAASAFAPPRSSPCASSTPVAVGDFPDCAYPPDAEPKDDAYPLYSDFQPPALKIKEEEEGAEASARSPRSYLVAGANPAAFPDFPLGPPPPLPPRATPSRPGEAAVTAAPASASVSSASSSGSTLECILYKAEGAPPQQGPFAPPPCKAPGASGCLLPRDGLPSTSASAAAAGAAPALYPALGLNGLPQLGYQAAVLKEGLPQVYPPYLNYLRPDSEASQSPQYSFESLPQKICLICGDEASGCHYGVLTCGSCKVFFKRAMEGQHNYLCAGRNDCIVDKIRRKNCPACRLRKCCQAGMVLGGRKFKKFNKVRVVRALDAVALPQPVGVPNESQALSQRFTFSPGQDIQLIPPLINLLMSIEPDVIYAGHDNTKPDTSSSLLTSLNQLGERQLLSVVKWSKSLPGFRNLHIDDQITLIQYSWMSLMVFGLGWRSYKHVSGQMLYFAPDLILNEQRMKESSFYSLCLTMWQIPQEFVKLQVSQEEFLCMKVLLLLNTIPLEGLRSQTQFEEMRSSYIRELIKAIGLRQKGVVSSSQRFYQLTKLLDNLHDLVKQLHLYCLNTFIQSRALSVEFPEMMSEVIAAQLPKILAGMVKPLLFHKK
# Procedure, shortened: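 Read-out: blue/green beta-lactamase FRET ratio (cleaved ch2 over uncleaved ch1), fitted relative to DMSO baseline. Cells: PR-UAS-bla HEK293T, GAL4-UAS reporter, stimulated with 1 nM R5020 final; 16 hr compound exposure, 37C.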
# [6] = TOX21_PR_BLA_Followup_Agonist_viability: Viability Assessment in the Tox21 HEK293 Progesterone Receptor (PR) Agonism Beta-lactamase Follow-Up Assay (AID 2283935);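 note: signal loss means lower viability so actives are cytotoxic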
# Procedure, shortened: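 Luminescent ATP quantitation (CellTiter-Glo, 30 min, room temperature) in the same wells as the beta-lactamase read, on PR-UAS-bla HEK293T cells exposed to compound for 16 hr at 37C in 2% charcoal-stripped serum.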
# [7] = TOX21_PR_BLA_Followup_Antagonist_viability: Viability Assessment in the Tox21 HEK293 Progesterone Receptor (PR) Antagonism Beta-lactamase Follow-Up Assay (AID 2283936);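 note: cells exposed to compound with R5020 agonist for 16 h; hits lower the luminescence signal meaning cytotoxicity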
# Procedure, shortened: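 PR-UAS-bla HEK293T cells in medium with 2% charcoal-stripped FBS were treated with compounds plus R5020 for 16 hr at 37C. After the beta-lactamase read, CellTiter-Glo was added to the same wells and luminescence read after 30 min at room temperature.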
# PGR (gene 5241) [8] = molecular target: PGR (gene 5241) (UniProt P06401); experiment: TOX21_PR_LUC_Followup_Antagonist: Tox21 HEK293 Progesterone Receptor (PR) Antagonism Luciferase Follow-Up Assay (AID 2283938);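 note: curve fitted upward as signal gain over DMSO baseline despite antagonist label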
# Procedure, shortened: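 Cells are grown 5 days in charcoal-stripped-FBS assay medium, plated, left 5 h, then dosed with compound and incubated 16 h. ONE-Glo reagent is added and luminescence read after 30 min.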
# [9] = CEETOX_H295R_CORTIC_noMTC: CeeTox H295R High-throughput Steroidogenesis Assay for Corticosterone (CORTIC), maximum tolerated concentration (MTC) filtered results only (AID 2283917; active = hit-call score of the fitted dose curve at least 0.9, where 1 is the maximum; inactive = score below 0.9); conditions: actives raise or lower the signal
# Procedure, shortened: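 Forskolin-stimulated (10 uM, 48 h) H295R cells are dosed 48 h with chemical in DMSO (0.1% final); corticosterone change is quantified by HPLC-MS/MS and fitted bidirectionally against DMSO, unfiltered for MTT-derived MTC.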
# [10] = CEETOX_H295R_ESTRADIOL_noMTC: CeeTox H295R High-throughput Steroidogenesis Assay for Estradiol, maximum tolerated concentration (MTC) filtered results only (AID 2283919; active = hit-call score of the fitted dose curve at least 0.9, where 1 is the maximum; inactive = score below 0.9); conditions: actives raise or lower the signal
# Procedure, shortened: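 Readout: dansyl-derivatized estradiol quantified by LC-MS/MS in medium from H295R cells dosed 48 h (0.1% DMSO) following 48 h forskolin (10 uM) prestimulation. Gain or loss of signal fitted against DMSO; no MTC filtering applied.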
# [11] = CEETOX_H295R_ESTRONE_noMTC: CeeTox H295R High-throughput Steroidogenesis Assay for Estrone, maximum tolerated concentration (MTC) filtered results only (AID 2283921; active = hit-call score of the fitted dose curve at least 0.9, where 1 is the maximum; inactive = score below 0.9); conditions: actives raise or lower the signal
# Procedure, shortened: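 Estrone in spent medium, quantified by tandem MS following dansyl chloride derivatization, after 48 h chemical exposure (0.1% DMSO) of forskolin-prestimulated (10 uM, 48 h) H295R cells; concentrations not MTC-filtered, bidirectional fit against DMSO.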
# PGR (gene 5241) [12] = molecular target: PGR (gene 5241) (UniProt P06401); experiment: TOX21_PR_BLA_Followup_Agonist_ratio: Tox21 HEK293 Progesterone Receptor (PR) Agonism Beta-lactamase Follow-Up Assay, Ratio (AID 2283933)
# Procedure, shortened: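 Read-out: ratio of cleaved (ch2) to uncleaved (ch1) beta-lactamase substrate fluorescence, gain-of-signal relative to DMSO baseline. Cells: PR-UAS-bla HEK293T, 2% charcoal-stripped FBS; compound exposure 16 hr, 37C; substrate 2 hr, RT.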
# PGR (gene 5241) [13] = molecular target: PGR (gene 5241) (UniProt P06401); experiment: TOX21_PR_LUC_Followup_Agonist: Tox21 HEK293 Progesterone Receptor (PR) Agonism Luciferase Follow-Up Assay (AID 2283937; active = hit-call score of the fitted dose curve at least 0.9, where 1 is the maximum; inactive = score below 0.9)
# Procedure, shortened: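 Luminescence read-out (ONE-Glo, 30 min at room temperature) of PR-driven luciferase in HEK293-PR-A-luc cells after 16 h compound exposure at 37C; gain of signal fitted relative to DMSO baseline.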
structure (smiles),measurement,setting,value
CCCCC(CC)COC(=O)c1ccc(O)cc1 (stereo not given),outcome,[1],inactive
same,outcome,[2],inactive
same,AC50,[3],10.4 µM (active)
same,AC50,[4],83.9 µM (active)
OCc1cccc(Oc2ccccc2)c1,outcome,[1],inactive
same,outcome,[2],inactive
CCCCCC(C=O)=Cc1ccccc1,outcome,[3],inactive
same,outcome,[4],inactive
C[C@H]1O[C@@H](O[C@H]2[C@@H](O)C[C@H](O[C@H]3[C@@H](O)C[C@H](O[C@H]4CC[C@@]5(C)[C@H](CC[C@@H]6[C@@H]5C[C@@H](O)[C@]5(C)[C@@H](C7=CC(=O)OC7)CC[C@]65O)C4)O[C@@H]3C)O[C@@H]2C)C[C@H](O)[C@@H]1O,AC50,[3],1.12 µM (active)
same,outcome,[4],inactive
CCCCCCC(=O)c1ccccc1,outcome,[3],inactive
same,outcome,[4],inactive
Clc1ccc(C(c2ccccc2Cl)C(Cl)Cl)cc1 (stereo not given),outcome,[1],inactive
same,outcome,[2],inactive
same,outcome,[3],inactive
same,outcome,[4],inactive
same,AC50,PGR (gene 5241) [5],11 µM (active)
same,outcome,[6],inactive
same,outcome,[7],inactive
same,AC50,PGR (gene 5241) [8],13.1 µM (active)
O=C(CC(=O)c1ccccc1)c1ccccc1,outcome,[3],inactive
same,outcome,[4],inactive
CCOC(=O)[C@@H](C)Oc1ccc(Oc2nc3ccc(Cl)cc3o2)cc1,outcome,[3],inactive
same,outcome,[4],inactive
CCCCCCCCc1ccc(S(=O)(=O)O)cc1,outcome,[3],inactive
same,outcome,[4],inactive
Cc1cc(=O)oc2cc(N(C)C)ccc12,outcome,[1],inactive
same,outcome,[2],inactive
O=c1c(O)c(-c2ccc(O)cc2)oc2cc(O)cc(O)c12,outcome,[1],inactive
same,outcome,[2],inactive
same,outcome,[3],inactive
same,outcome,[4],inactive
same,AC50,PGR (gene 5241) [5],43.7 µM (active)
same,outcome,[6],inactive
c1ccc(Oc2ccccc2)cc1,outcome,[3],inactive
same,outcome,[4],inactive
Oc1ccc2cc(SSc3ccc4cc(O)ccc4c3)ccc2c1,AC50,[1],160 µM (active)
same,outcome,[1],inactive
same,AC50,[2],100 µM (active)
same,outcome,[2],inactive
O=[N+]([O-])c1ccc(O)cc1C(F)(F)F,outcome,[3],inactive
same,outcome,[4],inactive
OCC#CCO,outcome,[3],inactive
same,outcome,[4],inactive
BrCc1cccc(Oc2ccccc2)c1,outcome,[1],inactive
same,outcome,[2],inactive
same,outcome,[3],inactive
same,outcome,[4],inactive
CCc1cc(Cc2cc(CC)cc(C(C)(C)C)c2O)c(O)c(C(C)(C)C)c1,outcome,[3],inactive
CCCCCCCCCCCCCCN(CCO)CCO,outcome,[3],inactive
same,outcome,[4],inactive
OC[C@H]1O[C@@H]2O[C@H]3[C@H](O)[C@@H](O)[C@@H](O[C@H]4[C@H](O)[C@@H](O)[C@@H](O[C@H]5[C@H](O)[C@@H](O)[C@@H](O[C@H]6[C@H](O)[C@@H](O)[C@@H](O[C@H]7[C@H](O)[C@@H](O)[C@@H](O[C@H]8[C@H](O)[C@@H](O)[C@@H](O[C@H]9[C@H](O)[C@@H](O)[C@@H](O[C@H]1[C@H](O)[C@H]2O)O[C@@H]9CO)O[C@@H]8CO)O[C@@H]7CO)O[C@@H]6CO)O[C@@H]5CO)O[C@@H]4CO)O[C@@H]3CO,outcome,[3],inactive
same,outcome,[4],inactive
CCCCCCCCSCCO,outcome,[3],inactive
same,outcome,[4],inactive
CCCCCCCCC=CCCCCCCCC1=NCCN1CCO,outcome,[3],inactive
same,outcome,[4],inactive
O=C(c1ccccc1)C(O)c1ccccc1 (stereo not given),outcome,[3],inactive
same,outcome,[4],inactive
COc1ccc(OC)c(N=Nc2c(O)ccc3ccccc23)c1,outcome,[9],inactive
CC=Cc1ccc(OC)c(OC)c1,AC50,[9],39.5 µM (active)
O=C(Nc1ccc2c(O)c(N=Nc3ccc(N=Nc4ccc(S(=O)(=O)O)cc4)cc3)c(S(=O)(=O)O)cc2c1)c1ccccc1,outcome,[10],inactive
same,outcome,[11],inactive
O=C(Nc1ccc2c(c1)Cc1ccccc1-2)C(F)(F)F,outcome,PGR (gene 5241) [12],inactive
same,outcome,PGR (gene 5241) [13],inactive
